We go through three compounds from PubChem BioAssay (EPA / NIEHS).

Molecules are shown by their SMILES. Calls of active or inactive are those of the source. The calls were made as follows: active = hit-call score of the fitted dose curve at least 0.9, where 1 is the maximum; inactive = score below 0.9.

Holding throughout (details): mRNA level, 48 h; actives raise or lower the signal
Read-out in experiment [1]: Pro-epidermal growth factor (Homo sapiens) (UniProt P01133)
Put plainly: LTEA_HepaRG_EGF: Life Technologies and Expression Analysis (LTEA) Assay for Epidermal growth factor (EGF) using HepaRG (AID 2283489). The essentials: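 HepaRG cells (~100,000/well, 48 h pre-culture) exposed in duplicate for 48 h in serum-free induction medium to 8 half-log concentrations up to 100 uM in 0.5% DMSO. EGF mRNA by qRT-PCR, normalized to ACTB/GAPDH/POLR2A; bidirectional fit versus DMSO.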

Read-out in experiment [2]: Early growth response protein 1 (EGR1) transcription factor, EGR1 (gene 1958)
Put plainly: LTEA_HepaRG_EGR1: Life Technologies and Expression Analysis (LTEA) Assay for Early growth response protein 1 (EGR1) transcription factor using HepaRG (AID 2283490). The essentials:
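HepaRG, 48 h exposure, 8-pt half-log series from 100 uM, 0.5% DMSO vehicle; EGR1 transcript by TaqMan qRT-PCR (Fluidigm array), housekeeping-normalized; bidirectional fit relative to DMSO baseline.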

Read-out in experiment [3]: Ezrin (EZR), EZR (gene 7430)
Put plainly: LTEA_HepaRG_EZR: Life Technologies and Expression Analysis (LTEA) Assay for Ezrin (EZR) using HepaRG (AID 2283491). The essentials:
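EZR transcript levels came from Fluidigm qRT-PCR and were normalized to three housekeeping genes after 48 h chemical exposure of HepaRG cells. Dosing used an 8-point half-log series with a 100 uM top concentration in 0.5% DMSO, tested in duplicate; both directions were fitted versus vehicle.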

Read-out in experiment [4]: Cytochrome P450 3A7 (Homo sapiens) (UniProt P24462)
Put plainly: LTEA_HepaRG_CYP3A7: Life Technologies and Expression Analysis (LTEA) Assay for CYP3A7 using HepaRG (AID 2283492). The essentials:
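Differentiated HepaRG cells in serum-free induction medium exposed 48 h in duplicate to 8-point half-log series from 100 uM top in 0.5% DMSO. CYP3A7 mRNA by qRT-PCR, normalized to ACTB/GAPDH/POLR2A, bidirectional fit versus DMSO.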

Read-out in another experiment: CYP3A5 (gene 1577)
Put plainly: LTEA_HepaRG_CYP3A5: Life Technologies and Expression Analysis (LTEA) Assay for CYP3A5 using HepaRG (AID 2283493). In outline: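 Human HepaRG hepatic cells receive 48 h chemical treatment at eight concentrations (half-log steps from 100 uM) in 0.5% DMSO. Expression of CYP3A5 is quantified by Fluidigm qRT-PCR and normalized to three reference genes.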

Read-out in experiment [5]: Fatty Acid-Binding Protein 1 (FABP1), FABP1 (gene 2168)
Put plainly: LTEA_HepaRG_FABP1: Life Technologies and Expression Analysis (LTEA) Assay for Fatty Acid-Binding Protein 1 (FABP1) using HepaRG (AID 2283494). The essentials: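 qRT-PCR readout of FABP1 transcript (normalized to three housekeeping genes) after 48 h chemical exposure of HepaRG cells; eight concentrations, half-log steps, max 100 uM, 0.5% DMSO vehicle; gain or loss fitted relative to DMSO baseline.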

Read-out in experiment [6]: Cytochrome P450 4A22 (Homo sapiens) (UniProt Q5TCH4)
Put plainly: LTEA_HepaRG_CYP4A22: Life Technologies and Expression Analysis (LTEA) Assay for Cytochrome P450 4A22 (CYP4A22) using HepaRG (AID 2283495). In outline: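 Differentiated HepaRG cells in serum-free induction medium exposed 48 h in duplicate to eight half-log concentrations up to 100 uM in 0.5% DMSO. CYP4A22 mRNA quantified by TaqMan qRT-PCR, normalized to ACTB, GAPDH and POLR2A; bidirectional fit versus DMSO.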

Read-out in experiment [7]: Cytochrome P450 7A1 (Homo sapiens) (UniProt P22680)
Put plainly: LTEA_HepaRG_CYP7A1: Life Technologies and Expression Analysis (LTEA) Assay for Cytochrome P450 7A1 (CYP7A1) using HepaRG (AID 2283496). In outline:
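HepaRG, 48 h exposure, 8-pt half-log series from 100 uM, 0.5% DMSO vehicle, duplicates. Readout: TaqMan qRT-PCR mRNA vs three housekeeping genes; bidirectional curve fit against DMSO baseline.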

Read-out in experiment [8]: Glutathione S-Transferase (GSTA2), GSTA2 (gene 2939)
Put plainly: LTEA_HepaRG_GSTA2: Life Technologies and Expression Analysis (LTEA) Assay for Glutathione S-Transferase (GSTA2) using HepaRG (AID 2283497). The essentials:
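qRT-PCR readout of GSTA2 transcript, normalized to three housekeeping genes, fitted bidirectionally against 0.5% DMSO baseline. Differentiated HepaRG cells received compound for 48 h at 8 concentrations (top 100 uM, half-log steps).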

Read-out in experiment [9]: Glutamate-cysteine ligase catalytic (GCLC), GCLC (gene 2729)
Put plainly: LTEA_HepaRG_GCLC: Life Technologies and Expression Analysis (LTEA) Assay for Glutamate-cysteine ligase catalytic (GCLC) using HepaRG (AID 2283498). In outline:
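HepaRG, 48 h exposure, 8-pt half-log series from 100 uM, 0.5% DMSO vehicle; TaqMan qRT-PCR for GCLC mRNA, housekeeping-normalized; bidirectional curve fit vs DMSO baseline.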

Read-out in experiment [10]: Glutamate-cysteine ligase regulatory (GCLM), GCLM (gene 2730)
Put plainly: LTEA_HepaRG_GCLM: Life Technologies and Expression Analysis (LTEA) Assay for Glutamate-cysteine ligase regulatory (GCLM) using HepaRG (AID 2283500). The essentials:
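Endpoint is GCLM transcript level by qRT-PCR, normalized to three housekeeping genes, after 48 h chemical exposure of human HepaRG cells (0.5% DMSO vehicle, top 100 uM, half-log dilutions). Fitting was bidirectional relative to DMSO.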

Read-out in experiment [11]: Glutathione S-transferase M3 (GSTM3), GSTM3 (gene 2947)
Put plainly: LTEA_HepaRG_GSTM3: Life Technologies and Expression Analysis (LTEA) Assay for Glutathione S-transferase M3 (GSTM3) using HepaRG (AID 2283501). The essentials:
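Differentiated human HepaRG cells were exposed in duplicate for 48 h in serum-free induction medium, 8 points from 100 uM top in half-log steps, 0.5% DMSO. GSTM3 mRNA was measured by TaqMan qRT-PCR, normalized to ACTB, GAPDH and POLR2A; bidirectional fit versus DMSO.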

Read-out in experiment [12]: Heat shock 70 kDa protein 1 (HSPA1A), gene 3303
Put plainly: LTEA_HepaRG_HSPA1A: Life Technologies and Expression Analysis (LTEA) Assay for Heat shock 70 kDa protein 1 (HSPA1A) using HepaRG (AID 2283502). In outline:
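Cells were plated and cultured for 48 h, then switched to serum-free induction medium. Chemicals were added at eight half-log concentrations up to 100 uM for 48 h. RNA was then isolated and HSPA1A measured by qRT-PCR with bidirectional curve fitting against DMSO.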

Read-out in experiment [13]: Hypoxia-inducible factor 1-alpha (Homo sapiens) (UniProt Q16665)
Put plainly: LTEA_HepaRG_HIF1A: Life Technologies and Expression Analysis (LTEA) Assay for Hypoxia-inducible factor 1 (HIF1A) Trancription factor using HepaRG (AID 2283503). The essentials:
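HIF1A transcript level read by qRT-PCR (ACTB, GAPDH, POLR2A normalization) after 48 h chemical exposure of HepaRG cultures. Eight half-log concentrations, top 100 uM, 0.5% DMSO vehicle, duplicates; bidirectional curve fit against DMSO baseline.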

Read-out in experiment [14]: 3-Hydroxy-3-Methylglutaryl-CoA Synthase 2 (HMGCS2), HMGCS2 (gene 3158)
Put plainly: LTEA_HepaRG_HMGCS2: Life Technologies and Expression Analysis (LTEA) Assay for 3-Hydroxy-3-Methylglutaryl-CoA Synthase 2 (HMGCS2) using HepaRG (AID 2283504). The essentials: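 Human HepaRG cells in serum-free induction medium were exposed in duplicate for 48 h to 8-point half-log series from 100 uM top in 0.5% DMSO. HMGCS2 mRNA measured by TaqMan qRT-PCR, normalised to ACTB, GAPDH, POLR2A; bidirectional fit versus DMSO.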

Read-out in experiment [15]: Insulin Like Growth Factor 1 (IGF1), IGF1 (gene 3479)
Put plainly: LTEA_HepaRG_IGF1: Life Technologies and Expression Analysis (LTEA) Assay for Insulin Like Growth Factor 1 (IGF1) using HepaRG (AID 2283506). In outline:
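Cells are thawed, plated and cultured 48 h, then exposed in duplicate to chemical (highest 100 uM, half-log steps, 0.5% DMSO) for another 48 h. Total RNA is analysed by Fluidigm qRT-PCR for IGF1 expression relative to vehicle.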

Read-out in experiment [16]: Insulin-like growth factor-binding protein 1 (IGFBP1), IGFBP1 (gene 3484)
Put plainly: LTEA_HepaRG_IGFBP1: Life Technologies and Expression Analysis (LTEA) Assay for Insulin-like growth factor-binding protein 1 (IGFBP1) using HepaRG (AID 2283508). In outline:
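HepaRG cells, plated 48 h then switched to serum-free induction medium, exposed in duplicate for 48 h to 8-point half-log series from 100 uM in 0.5% DMSO. mRNA measured by qRT-PCR, normalized to ACTB/GAPDH/POLR2A; bidirectional fit versus DMSO.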

Read-out in experiment [17]: growth arrest and DNA damage 45 (GADD45G), GADD45G (gene 10912)
Put plainly: LTEA_HepaRG_GADD45G: Life Technologies and Expression Analysis (LTEA) Assay for growth arrest and DNA damage 45 (GADD45G) using HepaRG (AID 2283499). In outline: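 Differentiated human HepaRG cells, 48 h post-plating, exposed 48 h in serum-free induction medium to 8 half-log concentrations (top 100 uM, 0.5% DMSO) in duplicate. GADD45G mRNA measured by Fluidigm TaqMan qRT-PCR, normalized to ACTB, GAPDH, POLR2A; bidirectional fit versus DMSO.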

Read-out in the next experiment: HGF (gene 3082)
Put plainly: LTEA_HepaRG_HGF: Life Technologies and Expression Analysis (LTEA) Assay for Hepatocyte Growth Facto (HGF) using HepaRG (AID 2283505). In outline:
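Differentiated HepaRG cells in serum-free induction medium exposed 48 h in duplicate, 8 half-log concentrations from 100 uM in 0.5% DMSO. HGF mRNA by qRT-PCR, normalised to ACTB, GAPDH, POLR2A; bidirectional fitting.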

Read-out in experiment [18]: Intercellular Adhesion Molecule 1 (ICAM1), ICAM1 (gene 3383)
Put plainly: LTEA_HepaRG_ICAM1: Life Technologies and Expression Analysis (LTEA) Assay for Intercellular Adhesion Molecule 1 (ICAM1) using HepaRG (AID 2283507). The essentials: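 Differentiated human HepaRG cells in serum-free induction medium exposed 48 h in duplicate to 8 half-log concentrations (top 100 uM, 0.5% DMSO). ICAM1 mRNA quantified by TaqMan qRT-PCR, normalized to ACTB, GAPDH and POLR2A; bidirectional fitting versus DMSO.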

Sequence of Hypoxia-inducible factor 1-alpha (Homo sapiens) (Q16665 whole entry, looked up): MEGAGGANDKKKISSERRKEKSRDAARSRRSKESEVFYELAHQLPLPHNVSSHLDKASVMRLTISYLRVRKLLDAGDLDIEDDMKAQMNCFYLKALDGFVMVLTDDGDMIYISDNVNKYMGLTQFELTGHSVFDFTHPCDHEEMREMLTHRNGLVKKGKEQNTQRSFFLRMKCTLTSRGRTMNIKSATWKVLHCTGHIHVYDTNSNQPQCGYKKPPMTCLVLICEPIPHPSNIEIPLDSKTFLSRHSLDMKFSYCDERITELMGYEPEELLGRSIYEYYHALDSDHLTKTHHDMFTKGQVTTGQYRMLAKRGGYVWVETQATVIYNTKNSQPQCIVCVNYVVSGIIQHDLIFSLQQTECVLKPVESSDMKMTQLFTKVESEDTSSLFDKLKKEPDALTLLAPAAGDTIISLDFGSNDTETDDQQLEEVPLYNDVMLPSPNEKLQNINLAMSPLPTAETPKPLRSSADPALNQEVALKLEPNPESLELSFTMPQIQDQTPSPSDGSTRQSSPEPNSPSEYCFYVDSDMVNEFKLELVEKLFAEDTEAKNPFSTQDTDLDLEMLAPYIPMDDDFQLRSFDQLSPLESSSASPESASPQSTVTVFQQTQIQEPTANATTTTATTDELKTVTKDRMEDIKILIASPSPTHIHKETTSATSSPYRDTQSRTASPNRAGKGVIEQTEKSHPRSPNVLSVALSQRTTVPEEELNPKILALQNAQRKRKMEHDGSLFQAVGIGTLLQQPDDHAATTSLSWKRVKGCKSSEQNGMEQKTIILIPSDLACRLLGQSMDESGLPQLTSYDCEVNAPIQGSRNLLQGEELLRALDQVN
Sequence of Cytochrome P450 3A7 (Homo sapiens) (P24462 whole entry, looked up): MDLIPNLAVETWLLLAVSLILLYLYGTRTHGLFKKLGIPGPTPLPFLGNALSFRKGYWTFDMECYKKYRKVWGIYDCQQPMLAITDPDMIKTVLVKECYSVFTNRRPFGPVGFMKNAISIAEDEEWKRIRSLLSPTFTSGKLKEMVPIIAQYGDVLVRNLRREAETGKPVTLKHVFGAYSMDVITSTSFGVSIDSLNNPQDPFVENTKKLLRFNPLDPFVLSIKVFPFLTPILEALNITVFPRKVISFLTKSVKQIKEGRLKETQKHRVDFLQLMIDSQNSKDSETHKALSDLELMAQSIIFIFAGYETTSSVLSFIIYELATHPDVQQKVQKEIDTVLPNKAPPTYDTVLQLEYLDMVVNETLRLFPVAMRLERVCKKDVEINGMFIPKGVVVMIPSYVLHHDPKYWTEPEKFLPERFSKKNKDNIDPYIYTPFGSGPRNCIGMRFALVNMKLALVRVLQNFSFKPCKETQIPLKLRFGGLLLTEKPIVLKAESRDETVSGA

As for `OC[C@@H](O)[C@@H](O)[C@H](O)[C@H](O)CO`, the outcome (in [1]; in experiment [2]; in experiment [3]; in experiment [4]; with CYP3A5 (gene 1577); in experiment [5]) was inactive. In addition, the call in [6], in experiment [7], in [8], in experiment [9], in [10] and in [11] was inactive. Moreover, the call in experiment [12], in [13], in experiment [14], in experiment [15] and in [16] was inactive.

What is called AC50 is the concentration giving half of the maximal activity seen. As to `O=C(N[C@@H](Cc1ccccc1)[C@@H](O)C(=O)N1C[C@@H](O)[C@@H](O)C1)c1cc2cc(Cl)ccc2[nH]1`, the outcome (in experiment [1]; in [2]; in the experiment with CYP3A5 (gene 1577); in experiment [5]; in [7]; in experiment [9]) was inactive. The call (in experiment [17]; in [10]; in [11]; in experiment [12]; in experiment [13]; with HGF (gene 3082)) was inactive. Moreover, the result in experiment [15] and in experiment [18] was inactive. Moreover, the AC50 in experiment [3] was 9.92 µM (active); in experiment [4], 12.6 µM (active); in [6], 14.3 µM (active); in experiment [8], 81.7 µM (active); in [14], 89 µM (active); in [16] it was 63.4 µM (active).

As to `COc1ccc(S(=O)(=O)N2C(=O)[C@@](c3ccccc3OC)(N3C[C@H](O)C[C@H]3C(=O)N(C)C)c3cc(Cl)ccc32)c(OC)c1`, the result in experiment [1] was inactive. For the same compound, the AC50 in [2] was 81.1 µM (active); in [3] it was 11.5 µM (active); in experiment [4] it was 30.4 µM (active); in the experiment with CYP3A5 (gene 1577) it was 13.2 µM (active); in experiment [5], 26.9 µM (active); in experiment [6], 15.8 µM (active). Further, the half-maximal activity concentration (AC50) was 21 µM (active) in [7]; 25 µM (active) in experiment [8]; 13 µM (active) in experiment [9]; 16.5 µM (active) in [17]; 78.6 µM (active) in experiment [10]; 19.5 µM (active) in experiment [11]. For the same compound, the AC50 in experiment [13] is 69.1 µM (active); in experiment [14], 15.8 µM (active); with HGF (gene 3082), 85.5 µM (active); in [15], 81.9 µM (active); in experiment [18] it was 21.6 µM (active); in experiment [16], 37.2 µM (active).
